# Laboratory results as given in publication PMC11062922 (Nature Chemical Biology, 2023).
# Like-named read-outs stand apart in the source and are kept apart here.
# Key:
# ABL1 = system: ABL1; design: species or system human, MV4-11 + K-562 + COLO205 + SK-N-BE2 + OVCAR-8; conditions: read-out: apparent Kd, n = 1
# BCR = system: BCR; design: species or system human, MV4-11 + K-562 + COLO205 + SK-N-BE2 + OVCAR-8; conditions: read-out: apparent Kd, n = 1
# CLK1 = system: CLK1; design: species or system human, MV4-11 + K-562 + COLO205 + SK-N-BE2 + OVCAR-8; conditions: read-out: apparent Kd, n = 1
# CLK4 = system: CLK4; design: species or system human, MV4-11 + K-562 + COLO205 + SK-N-BE2 + OVCAR-8; conditions: read-out: apparent Kd, n = 1
# CSNK2A1;CSNK2A3 = system: CSNK2A1;CSNK2A3; design: species or system human, MV4-11 + K-562 + COLO205 + SK-N-BE2 + OVCAR-8; conditions: read-out: apparent Kd, n = 1
# CSNK2A2 = system: CSNK2A2; design: species or system human, MV4-11 + K-562 + COLO205 + SK-N-BE2 + OVCAR-8; conditions: read-out: apparent Kd, n = 1
# RET = system: RET; design: species or system human, MV4-11 + K-562 + COLO205 + SK-N-BE2 + OVCAR-8; conditions: read-out: apparent Kd, n = 1
# Q6ZSR9 = Q6ZSR9 (human, UniProt Q6ZSR9); design: species or system MV4-11 + K-562 + COLO205 + SK-N-BE2 + OVCAR-8; conditions: read-out: apparent Kd, n = 1
# Chain of Q6ZSR9 (Q6ZSR9 whole entry, looked up): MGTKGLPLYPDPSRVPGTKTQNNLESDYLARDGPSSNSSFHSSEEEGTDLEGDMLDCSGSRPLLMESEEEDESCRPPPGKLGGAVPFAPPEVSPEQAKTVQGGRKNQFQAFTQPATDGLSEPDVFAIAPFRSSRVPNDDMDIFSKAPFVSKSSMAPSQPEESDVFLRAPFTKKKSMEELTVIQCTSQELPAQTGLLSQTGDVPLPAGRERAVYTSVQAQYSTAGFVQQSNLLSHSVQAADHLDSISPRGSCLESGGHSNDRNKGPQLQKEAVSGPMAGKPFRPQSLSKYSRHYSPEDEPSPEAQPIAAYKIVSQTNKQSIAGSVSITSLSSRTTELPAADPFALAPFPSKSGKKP
# ABL2 = system: ABL2; design: species or system human, MV4-11 + K-562 + COLO205 + SK-N-BE2 + OVCAR-8; conditions: read-out: apparent Kd, compound concentrations: 100 nM and 1000 nM (sheet 'Samples'), n = 1
# FYN = system: FYN; design: species or system human, MV4-11 + K-562 + COLO205 + SK-N-BE2 + OVCAR-8; conditions: read-out: apparent Kd, compound concentrations: 100 nM and 1000 nM (sheet 'Samples'), n = 1
# HCK = system: HCK; design: species or system human, MV4-11 + K-562 + COLO205 + SK-N-BE2 + OVCAR-8; conditions: read-out: apparent Kd, compound concentrations: 100 nM and 1000 nM (sheet 'Samples'), n = 1
# LCK = system: LCK; design: species or system human, MV4-11 + K-562 + COLO205 + SK-N-BE2 + OVCAR-8; conditions: read-out: apparent Kd, compound concentrations: 100 nM and 1000 nM (sheet 'Samples'), n = 1
# RIPK2 = system: RIPK2; design: species or system human, MV4-11 + K-562 + COLO205 + SK-N-BE2 + OVCAR-8; conditions: read-out: apparent Kd; compound concentrations: 100 nM and 1000 nM (sheet 'Samples'), CATDS: 3.7106800723599898E-2; n = 1
# RIPK3 = system: RIPK3; design: species or system human, MV4-11 + K-562 + COLO205 + SK-N-BE2 + OVCAR-8; conditions: read-out: apparent Kd; compound concentrations: 100 nM and 1000 nM (sheet 'Samples'), CATDS: 5.0630244265372597E-2; n = 1
# TNK1 = system: TNK1; design: species or system human, MV4-11 + K-562 + COLO205 + SK-N-BE2 + OVCAR-8; conditions: read-out: apparent Kd, compound concentrations: 100 nM and 1000 nM (sheet 'Samples'), n = 1
# YES1 = system: YES1; design: species or system human, MV4-11 + K-562 + COLO205 + SK-N-BE2 + OVCAR-8; conditions: read-out: apparent Kd, compound concentrations: 100 nM and 1000 nM (sheet 'Samples'), n = 1
# PTK6 = system: PTK6; design: species or system human, MV4-11 + K-562 + COLO205 + SK-N-BE2 + OVCAR-8; conditions: read-out: apparent Kd; compound concentrations: 100 nM and 1000 nM (sheet 'Samples'), CATDS: 5.57669232791278E-2; n = 1
# [1] = compound concentrations:100 nM and 1000 nM (sheet 'Samples')
compound,measurement,setting,value
COc1cc(/C=N/Nc2ncnc3[nH]ncc23)ccc1O [GW578748X],potency estimated from few doses,ABL1; [1],1250 nM
same,potency estimated from few doses,BCR; [1],678 nM
same,potency estimated from few doses,CLK1; [1],1370 nM
same,potency estimated from few doses,CLK4; [1],401 nM
same,potency estimated from few doses,CSNK2A1;CSNK2A3; [1],384 nM
same,potency estimated from few doses,CSNK2A2; [1],376 nM
same,potency estimated from few doses,RET; [1],494 nM
COc1cc2ncn(-c3cc(OCc4cccs4)c(C(N)=O)s3)c2cc1OC [GSK312948A],potency estimated from few doses,Q6ZSR9; [1],2250 nM
CN1CCc2ccc(Nc3nccc(-c4c(-c5cccc(NC(=O)c6c(F)cccc6F)c5)nc5ccccn45)n3)cc2C1.Cl [GSK1010829B],potency estimated from few doses,"ABL1; compound concentrations: 100 nM and 1000 nM (sheet 'Samples'), CATDS: 3.3461879574950899E-2",1490 nM
same,potency estimated from few doses,ABL2; CATDS: 5.23803591077244E-2,515 nM
same,potency estimated from few doses,FYN; CATDS: 4.4096007495545798E-2,732 nM
same,potency estimated from few doses,HCK; CATDS: 7.6691780637307694E-2,270 nM
same,potency estimated from few doses,LCK; CATDS: 0.10139412977774399,180 nM
same,potency estimated from few doses,"RET; compound concentrations: 100 nM and 1000 nM (sheet 'Samples'), CATDS: 6.1387367146580003E-2",387 nM
same,potency estimated from few doses,RIPK2,1110 nM
same,potency estimated from few doses,RIPK3,550 nM
same,potency estimated from few doses,TNK1; CATDS: 4.6231570261128598E-2,661 nM
same,potency estimated from few doses,YES1; CATDS: 8.6634925532114604E-2,225 nM
CNC(=O)c1ccccc1Nc1nc(Nc2cccc(CS(C)(=O)=O)c2)ncc1C.O=CO [GSK1520489A],potency estimated from few doses,"ABL1; compound concentrations: 100 nM and 1000 nM (sheet 'Samples'), CATDS: 1.34944121173274E-2",401 nM
same,potency estimated from few doses,ABL2; CATDS: 1.36244790700583E-2,389 nM
same,potency estimated from few doses,"BCR; compound concentrations: 100 nM and 1000 nM (sheet 'Samples'), CATDS: 1.52044449937046E-2",280 nM
same,potency estimated from few doses,"CLK1; compound concentrations: 100 nM and 1000 nM (sheet 'Samples'), CATDS: 2.0431825511786902E-2",131 nM
same,potency estimated from few doses,"CLK4; compound concentrations: 100 nM and 1000 nM (sheet 'Samples'), CATDS: 1.6424162942173099E-2",226 nM
same,potency estimated from few doses,"CSNK2A1;CSNK2A3; compound concentrations: 100 nM and 1000 nM (sheet 'Samples'), CATDS: 1.12264805832196E-2",773 nM
same,potency estimated from few doses,"CSNK2A2; compound concentrations: 100 nM and 1000 nM (sheet 'Samples'), CATDS: 1.1107914266042299E-2",807 nM
same,potency estimated from few doses,FYN; CATDS: 1.4785651294397E-2,304 nM
same,potency estimated from few doses,HCK; CATDS: 2.2518734177974401E-2,105 nM
same,potency estimated from few doses,LCK; CATDS: 2.8625863065429399E-2,63 nM
same,potency estimated from few doses,PTK6,19.7 nM
same,potency estimated from few doses,"Q6ZSR9; compound concentrations: 100 nM and 1000 nM (sheet 'Samples'), CATDS: 1.0084125464563E-2",1260 nM
same,potency estimated from few doses,"RET; compound concentrations: 100 nM and 1000 nM (sheet 'Samples'), CATDS: 2.6340417566827701E-2",74.6 nM
same,potency estimated from few doses,TNK1; CATDS: 3.8833580007227697E-2,35.6 nM
same,potency estimated from few doses,YES1; CATDS: 2.28565858871594E-2,101 nM
